The nature of assay [1]: qHTS assay to identify small molecule antagonists of the estrogen receptor alpha (ER-alpha) signaling pathway using the BG1 cell line in the presence of 0.1 nM 17-beta-estradiol - cell viability counter screen (AID 1259241). Note: nearly all actives have a fitted effect of over 40% in size. Note: potency is the fitted concentration of half-maximal effect. Put shortly: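 CellTiter-Fluor read (30 min, 37C) on ER-alpha/ERE-luc VM7Luc4E2 cells; 22 hr compound treatment; agonist 0.1 nM E2 final; same-well multiplex.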
On the technique in general: qHTS replaces the single test concentration by a dilution series.

Assay [2] is described as follows: qHTS assay to identify small molecule antagonists of the androgen receptor (AR) signaling pathway using the MDA cell line in the presence of 0.5 nM R1881 - cell viability counter screen (AID 1259242). Note: nearly all actives have a fitted effect of over 45% in size. Note: potency is the fitted concentration of half-maximal effect. The method in brief:
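Concentration-response screen of compounds for toxicity in MDA-kb2 reporter cells: 16 hr at 37C with 0.5 nM R1881, endpoint live-cell protease fluorescence measured in the reporter wells.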

Assay [3] is described as follows: qHTS assay to identify small molecule HDAC inhibitors - cell viability counter screen (AID 1259365). Note: nearly all actives have a fitted effect of over 50% in size. Note: potency is the fitted concentration of half-maximal effect. The method in brief: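 To flag cytotoxic hits, 1,500 wild-type HCT-116 cells per well, plated the day before, receive test compounds for 2hr at 37 C before CellTiter-Glo reagent and a luminescence read.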
Assay [4] can be described thus: qHTS assay to identify small molecule agonists of the sonic hedgehog signaling (Shh) pathway - cell viability counter screen (AID 1259366). Note: nearly all actives have a fitted effect of over 50% in size. Note: potency is the fitted concentration of half-maximal effect. The method in brief:
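Fluorescence from CellTiter-Fluor reports live cells in this counter screen. NIH/3T3-derived Gli1-Luc reporter cells receive test compounds for 24hr at 37C; reagent goes in at 23hr.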

A short description of assay [5]: qHTS assay to identify small molecule antagonists of the sonic hedgehog signaling (Shh) pathway - cell viability counter screen (AID 1259367). Note: nearly all actives have a fitted effect of over 55% in size. Note: potency is the fitted concentration of half-maximal effect. Put shortly: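 Tox21 library chemicals were tested on a Gli1-Luc NIH/3T3 clone (2,000 cells/well) stimulated by conditioned medium; viability was quantified as fluorescence from CellTiter-Fluor reagent added at 23 hr.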
Assay [6] is described as follows: qHTS assay to identify small molecule agonists of the sonic hedgehog signaling (Shh) pathway (AID 1259368; calls by dose curve;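 note: NIH/3T3-derived 3T3Gli1-Luc cells carrying a stable Gli1-driven firefly luciferase reporter; series mostly up to about 92 µM; nearly all actives have a fitted effect of over 15% in size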). The method in brief: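 Hedgehog pathway agonism scored by increased firefly luciferase luminescence in 3T3Gli1-Luc cells treated 24 hr at 37 C; detection used a 30 min room-temperature reagent incubation.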
For assay [7], the target named is Androgen receptor (Homo sapiens) (UniProt P10275). Put plainly: qHTS assay to identify small molecule antagonists of the androgen receptor (AR) signaling pathway using the MDA cell line in the presence of 0.5 nM R1881 (AID 1259243). Note: nearly all actives have a fitted effect of over 50% in size. Note: potency is the fitted concentration of half-maximal effect. Put shortly:
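With R1881 held at 0.5 nM (final), compound effects on MMTV-luciferase expression in MDA-kb2 cells were scored by luminescence after a 16 hr, 37C incubation.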

A short description of assay [8]: qHTS assay to identify small molecule phospholipidosis (PLD) inducers (AID 1259344; active = well fitted curve in the direction sought with a large enough effect; an effect the other way counts as inactive or inconclusive). Put shortly:
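Image-based: LipidTOX Red pit count/intensity per well and per cell; HepG2, 24 h compound at 37 C, PFA fixation, Hoechst counterstain.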

The nature of assay [9]: qHTS assay to identify small molecule HDAC inhibitors (AID 1259364). Note: potency is the fitted concentration of half-maximal effect.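 Note: wild-type HCT-116 cells with endogenous class I/II HDAC activity; nearly all actives have a fitted effect of over 45% in size.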 The method in brief: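 Screening used wild-type human colon HCT-116 cells incubated overnight, dosed with compounds for 2 hours, and assayed with a homogeneous luminogenic HDAC I/II reagent for 30 minutes at room temperature.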
Assay [10] addresses Estrogen receptor (Homo sapiens) (UniProt P03372). Put plainly: qHTS assay to identify small molecule antagonists of the estrogen receptor alpha (ER-alpha) signaling pathway using the BG1 cell line in the presence of 0.1 nM 17-beta-estradiol (AID 1259244). Note: nearly all actives have a fitted effect of over 50% in size. Note: potency is the fitted concentration of half-maximal effect. The method in brief: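 Compounds were tested against 0.1 nM (final) 17beta-estradiol in VM7Luc4E2 cells, which express full-length ER-alpha and an ERE-luciferase reporter; luminescence was recorded following 22 h exposure.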

Each structure is given as a SMILES string. Where “and” joins values, the source holds several entries; their conditions need not be identical. Equal values may be shown once. A number with no mark means an inactive call. Inconclusive results are not listed. Calls of active or inactive are those of the source. Unless noted, calls come from the whole dose curve; as a rule, active = well fitted curve in the direction sought with a large enough effect in the repeat runs; inconclusive = weak or mixed curves; inactive = no such curve, though single readings can be large; an effect the other way counts as inactive or inconclusive.
% is set by controls: 0 for no effect and ±100 for the full control effect.

Chain of Estrogen receptor (Homo sapiens) (P03372 whole entry, looked up): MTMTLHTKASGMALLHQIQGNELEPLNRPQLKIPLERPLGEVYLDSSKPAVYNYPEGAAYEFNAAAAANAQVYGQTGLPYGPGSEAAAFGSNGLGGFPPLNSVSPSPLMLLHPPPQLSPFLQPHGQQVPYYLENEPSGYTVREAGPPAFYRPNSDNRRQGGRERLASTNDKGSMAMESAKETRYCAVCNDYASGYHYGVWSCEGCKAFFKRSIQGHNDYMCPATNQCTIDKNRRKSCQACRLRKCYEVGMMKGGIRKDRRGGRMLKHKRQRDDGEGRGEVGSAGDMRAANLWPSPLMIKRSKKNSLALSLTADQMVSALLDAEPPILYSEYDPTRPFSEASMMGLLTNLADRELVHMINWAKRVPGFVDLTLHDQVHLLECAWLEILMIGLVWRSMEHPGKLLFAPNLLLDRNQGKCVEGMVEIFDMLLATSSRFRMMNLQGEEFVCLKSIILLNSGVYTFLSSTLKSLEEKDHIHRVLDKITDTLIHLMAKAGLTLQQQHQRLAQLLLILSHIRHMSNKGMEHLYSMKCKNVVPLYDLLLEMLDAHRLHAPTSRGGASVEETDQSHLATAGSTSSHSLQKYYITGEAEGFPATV
Chain of Androgen receptor (Homo sapiens) (P10275 whole entry, looked up): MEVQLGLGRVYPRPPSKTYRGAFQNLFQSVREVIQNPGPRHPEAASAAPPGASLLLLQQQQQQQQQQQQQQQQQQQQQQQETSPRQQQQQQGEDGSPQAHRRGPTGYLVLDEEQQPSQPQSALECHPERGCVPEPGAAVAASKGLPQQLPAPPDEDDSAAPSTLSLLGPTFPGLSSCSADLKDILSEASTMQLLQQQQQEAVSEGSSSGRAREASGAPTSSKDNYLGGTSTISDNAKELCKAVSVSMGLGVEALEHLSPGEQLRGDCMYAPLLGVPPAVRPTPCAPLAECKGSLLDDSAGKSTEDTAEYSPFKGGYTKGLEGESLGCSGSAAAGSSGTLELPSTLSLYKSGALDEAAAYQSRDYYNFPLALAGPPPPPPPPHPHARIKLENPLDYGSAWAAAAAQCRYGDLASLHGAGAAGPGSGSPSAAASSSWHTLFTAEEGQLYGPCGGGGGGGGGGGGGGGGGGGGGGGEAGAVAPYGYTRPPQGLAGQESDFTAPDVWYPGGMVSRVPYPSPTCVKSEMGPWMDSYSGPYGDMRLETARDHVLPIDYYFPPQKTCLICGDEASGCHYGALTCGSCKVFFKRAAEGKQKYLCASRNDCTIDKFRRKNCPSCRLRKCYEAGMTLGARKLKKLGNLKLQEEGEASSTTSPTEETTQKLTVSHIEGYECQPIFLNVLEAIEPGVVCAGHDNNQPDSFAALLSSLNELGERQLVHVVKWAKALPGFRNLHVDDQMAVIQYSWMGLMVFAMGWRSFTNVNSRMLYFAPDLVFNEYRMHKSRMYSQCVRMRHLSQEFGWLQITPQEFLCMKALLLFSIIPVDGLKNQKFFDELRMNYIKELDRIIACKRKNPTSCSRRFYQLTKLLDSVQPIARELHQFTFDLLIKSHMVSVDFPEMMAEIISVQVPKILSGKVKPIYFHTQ

Regarding `Brc1ccc(Oc2ccc(Br)cc2Br)c(Br)c1`, the Potency result in assay [1], in [2], in assay [3], in assay [4], in [5] and in assay [6] was “inactive” in each case.

For the compound `COc1ccc(Cc2nccc3cc(OC)c(OC)cc23)cc1OC`, the Potency entry in [1], in assay [9], in assay [3], in assay [5] and in assay [6] was “inactive” each time. In assay [7], the Potency was 6.68 µM (active). Moreover, in assay [8], the outcome was inactive.

In the case of `O=[N+]([O-])c1cc(C(F)(F)F)c(Cl)c([N+](=O)[O-])c1Nc1ncc(C(F)(F)F)cc1Cl`, the Potency in assay [2] was 4.86 µM (active); in assay [10] it was 24.3 µM (active); in assay [3] it was 54.5 µM (active); in [4], 4.33 µM (active); in assay [5] it was 6.11 µM (active). Also, the Potency entry in assay [9] and in assay [6] was “inactive” throughout.

Turning to `COc1ccc2c(c1OC)C(=O)O[C@@H]2[C@H]1c2cc3c(cc2CCN1C)OCO3`, the Potency entry in [2], in assay [7], in [9] and in assay [6] was “inactive” in each case. For the same compound, the Potency is 2.41 µM (active) in assay [4] and 3.03 µM (active) in assay [5].

`O=NN(CCO)CCO`: the Potency result in assay [2], in assay [7], in assay [10], in assay [9], in assay [3] and in assay [4] was “inactive” each time. In assay [6], the Potency entry was “inactive”.

Take `C[C@H]1[C@H](c2ccc(Cl)cc2)SC(=O)N1C(=O)NC1CCCCC1`: the Potency entry in assay [1], in [9], in [3], in assay [4], in assay [5] and in [6] was “inactive” each time. For the same compound, the Potency is 48.6 µM (active) in assay [7] and 61.1 µM (active) in assay [10].

On to `CCN(CC)CCc1c[nH]c2ccccc12`, for which the Potency result in assay [2], in assay [10], in [9], in assay [4], in assay [5] and in assay [6] was “inactive” in each case. Moreover, the compound was classed as inactive in [8].

With `Cc1ccccc1OP(=O)(Oc1ccccc1C)Oc1ccccc1C`, the Potency result in assay [2], in assay [10], in [9], in [4] and in [6] was “inactive” throughout. Also, the Potency in assay [7] was 48.8 µM (active).

Take `[C-]1=CC=CC1.[Cl][Zr+2][Cl].c1cc[cH-]c1`: the Potency result in [1], in assay [2], in assay [9], in [5] and in assay [6] was “inactive” in each case.

Turning to `CC(C)=CCN1CC[C@@]2(C)c3cc(O)ccc3C[C@@H]1[C@@H]2C`, the Potency result in assay [2], in assay [10], in assay [9], in assay [3], in [4] and in assay [5] was “inactive” each time. For the same compound, the Potency entry in [6] was “inactive”. Further, the compound was called inactive in assay [8].

With `CC(=O)[O-].CC(=O)[O-].O.O.O.[Pb+2]`, the Potency entry in assay [1], in assay [2], in assay [9], in assay [4] and in assay [6] was “inactive” in each case.

As to `N#Cc1c2ccccc2cc2ccccc12`, the Potency result in assay [2], in assay [10], in [9], in assay [3] and in assay [6] was “inactive” in each case. For the same compound, in assay [7], the Potency is 10.8 µM (active).

On to `CCN(CC)C(=S)S`, for which the Potency in assay [1] is 15.3 µM (active); in assay [10], 13.6 µM (active); in [4] it was 38.9 µM (active) and 13.6 µM (active) and 27.3 µM (active). Further, the Potency entry in assay [9], in assay [3] and in [6] was “inactive” throughout.

For the compound `CC1=C2C[C@H]3[C@@H](CC=C4C[C@@H](O)CC[C@@]43C)[C@@H]2CC[C@]12O[C@@H]1C[C@H](C)CN[C@H]1[C@H]2C`, the Potency result in assay [1], in assay [7], in [9], in assay [4], in [5] and in assay [6] was “inactive” throughout.

For `CC1(C)C(C=C(Cl)Cl)C1C(=O)OC(C#N)c1ccc(F)c(Oc2ccccc2)c1` (centres undefined), the Potency result in assay [2], in [10], in [9], in [3], in assay [4] and in assay [5] was “inactive” each time. The Potency entry in assay [6] was “inactive”.

In the case of `O=C(NC(=O)c1ccccc1Cl)Nc1ccc(OC(F)(F)F)cc1`, the Potency result in [2], in assay [7], in assay [3], in assay [4], in assay [5] and in assay [6] was “inactive” throughout.

`Oc1ccc([C@H]2CNCc3c2ccc(O)c3O)cc1O`: the Potency entry in [2], in [10], in assay [9], in [3], in assay [4] and in assay [5] was “inactive” in each case. Further, the Potency entry in assay [6] is “inactive”. In addition, the PLD induction in assay [8] is -2.7% [at 7.66 µM].

Consider `O.O.O.O=C([O-])[C@H]([O-])[C@@H]([O-])C(=O)[O-].O=C([O-])[C@H]([O-])[C@@H]([O-])C(=O)[O-].[K+].[K+].[Sb+3].[Sb+3]`, for which the Potency in assay [1] was 48.8 µM (active). For the same compound, the Potency entry in assay [9], in assay [3], in assay [4] and in [6] was “inactive” throughout.

As for `CN(C)c1ccc(N)cc1`, the Potency in assay [1] was 47.4 µM (active); in assay [10] it was 29.9 µM (active); in assay [9] it was 23.7 µM (active); in [4], 53.2 µM (active).

Turning to `CCOP(=S)(NC(C)C)Oc1ccccc1C(=O)OC(C)C` (centres undefined), the Potency entry in [1], in [9], in assay [3], in [4] and in assay [6] was “inactive” throughout.

On to `Nc1cc(Cl)ccc1Cl`, for which the Potency entry in [2], in [9], in assay [3], in [4], in assay [5] and in [6] was “inactive” in each case.

As to `Nc1nc(N)nc(Cl)n1`, the Potency entry in [2], in assay [10], in assay [9], in assay [3], in [4] and in [5] was “inactive” each time. Further, in [6], the Potency entry was “inactive”.

Take `CNC(C)(C)Cc1ccccc1`: the Potency result in assay [2], in [9], in assay [3], in [4], in assay [5] and in assay [6] was “inactive” in each case. Moreover, the compound was classed as inactive in assay [8].

Take `c1ccc(Nc2ccc(Nc3ccccc3)cc2)cc1`: the Potency entry in [2], in [10], in assay [9] and in assay [5] was “inactive” in each case.

With `COC(=O)N(OC)c1ccccc1COc1ccn(-c2ccc(Cl)cc2)n1`, the Potency in assay [2] is 2.17 µM (active); in assay [10], 0.686 µM (active). The Potency entry in assay [9], in [3], in assay [4], in [5] and in assay [6] was “inactive” each time.

`Nc1c(Cl)c(Cl)c(Cl)c(Cl)c1Cl`: the Potency entry in assay [2], in [9], in [3], in [4] and in assay [6] was “inactive” throughout.

Consider `CCNc1nc(NC(C)C(C)C)nc(SC)n1` (centres undefined), for which the Potency result in assay [2], in [10], in assay [9], in [4], in assay [5] and in [6] was “inactive” throughout.

Consider `NC1CCC(CC2CCC(N)CC2)CC1` (centres undefined), for which the Potency result in [9] and in assay [6] was “inactive” throughout.

Regarding `COP(=O)(OC)Oc1ccc([N+](=O)[O-])cc1`, the Potency result in [2], in assay [10], in assay [9], in assay [4] and in [6] was “inactive” throughout.

These data come from PubChem BioAssay (Tox21).
